{"source": "PubChem BioAssay AID1379", "about": "(National Center for Advancing Translational Sciences (NCATS), 2008)", "note": "Hit rate of the full screen: of about 200,000 compounds, about 560 (0.28%) were called active. The list comes from a sample in which actives are over-represented; it also holds similar structures and randomly drawn compounds. Unmarked numbers belong to inactive results. Calls follow the shape of the dose curve; as a rule, active = well fitted inhibition curve with a large enough effect; inconclusive = small, poorly fitted or top-dose-only effect; inactive = flat fitted curve, though single readings scatter. % is scaled to controls: 0 for no effect and ±100 for the full control effect; potency is read from the fitted curve at half-maximal effect."}
{"target": "Luciferin 4-monooxygenase (Photuris pensylvanica) (UniProt Q27757)", "test": "Counterscreen for Luciferase (Kinase-Glo TM) Inhibition; also: nearly all actives have a fitted effect of over 60% in size", "conditions": "ATP luminescence, 8 min; series mostly up to 38.3 µM; activity change, negative = inhibition: at the top concentration", "procedure": "NCGC Assay Overview: NIH Molecular Libraries Screening Centers Network [MLSCN] NIH Chemical Genomics Center [NCGC] MLSCN Grant: None Luciferase (Kinase-Glo, Promega Corporation) was assayed for its ability to generate light using ATP and luciferin as substrates. The ATP concentration in the assay (10 uM) was within the linear range of enzyme activity for the assay conditions used.\nNCGC Assay Protocol Summary: Four uL of substrate mix (final concentration, 50 mM imidazole pH 7.2, 50 mM KCl, 7 mM MgCl2, 10 uM ATP, 0.01% Tween 20, 0.05% BSA) was dispensed into white 1536 well plates. Twenty-three nL of compound was delivered by a pin tool and 2 uL of luciferase detection mix (Kinase-Glo, Promega)) was added. Following 8-minute incubation at ambient temperature, luminescence was measured by a ViewLux (Perkin Elmer) at 5 seconds exposure/plate."}
{"smiles": "N/C(=N\\OC(=O)c1ccc([N+](=O)[O-])cc1)c1ccccn1", "Potency": "8.91 µM (active)"}
{"smiles": "COC(=O)C1=C(C(=O)OC)[C@@H]2N(C)c3ccccc3[C@@]23C[C@@H](C(=O)OC)N(C(=O)c2ccco2)C3=N1", "activity change, negative = inhibition": "-2.48% [at 7.66 µM]"}
{"smiles": "COC(C)C(C(=O)OCC1=CCN2CC[C@H](O)[C@@H]12)C(C)C", "note": "(some centres undefined)", "activity change, negative = inhibition": "0.48% (inactive)"}
{"smiles": "CCCCC/C=C\\CC1OC1CCCCCCCC(=O)O", "note": "(centres undefined)", "activity change, negative = inhibition": "0.471% (inactive)"}
{"smiles": "C=CCN1c2ccccc2[C@]23C[C@@H](C(=O)OC)N(S(=O)(=O)c4ccc([N+](=O)[O-])cc4)C2=NC(C(=O)OC)=C(C(=O)OC)[C@H]13", "activity change, negative = inhibition": "-1.89% [at 7.66 µM]"}
{"smiles": "COc1ccc(Br)cc1C(=O)NC(=S)Nc1cc(-c2nc3ccccc3[nH]2)ccc1C", "activity change, negative = inhibition": "-2.2% (inactive)"}
{"smiles": "C=C1c2cccc(OC)c2O[C@H](C(=O)OCC)[C@@H]1CCCCCC", "activity change, negative = inhibition": "0.372% [at 39.9 µM]"}
{"smiles": "COC(=O)c1ccc(NCC(=O)c2ccccc2)cc1", "Potency": "10 µM (active)"}
{"smiles": "COc1cc(/C=C/CO)cc(OC)c1O[C@@H]1O[C@H](CO)[C@@H](O)[C@H](O)[C@H]1O", "activity change, negative = inhibition": "1.26% (inactive)"}
{"smiles": "O=C(OCc1ccc([N+](=O)[O-])cc1)c1ccccn1", "activity change, negative = inhibition": "1.98% (inactive)"}
{"smiles": "CC1(C)O[C@@H]2C[C@@H]3[C@H]4C[C@@H](F)C5=CC(=O)C=C[C@]5(C)[C@@]4(F)[C@@H](O)C[C@]3(C)[C@]2(C(=O)CO)O1", "activity change, negative = inhibition": "inactive"}
{"smiles": "COC(=O)CCCC1=CC2=C(c3ccccc3)C(=O)C(C)(OC(=O)C3CCCC3)C(=O)C2=CN1c1ccc(OC)cc1", "note": "(centres undefined)", "activity change, negative = inhibition": "-10.4% [at 7.66 µM] (inactive)"}
{"smiles": "COc1cc(NC(=O)c2ccc3c(c2)OCO3)ccc1NC(=O)c1cccs1", "activity change, negative = inhibition": "-5.78% (inactive)"}
{"smiles": "CC1(OC(=O)C2CCCC2)C(=O)C=C2C=C(c3ccc(C#N)cc3)OC=C2C1=O", "note": "(centres undefined)", "activity change, negative = inhibition": "-2.28% (inactive)"}
{"smiles": "C#CCCOC(=O)N1C2=NC(C(=O)OC)=C(C(=O)OC)[C@@H]3N(C)c4ccc(OC)cc4[C@]23C[C@H]1C(=O)OC", "activity change, negative = inhibition": "-8.5% [at 7.66 µM] (inactive)"}
{"smiles": "CC(=O)/C(C)=N/O", "activity change, negative = inhibition": "-3.88% (inactive)"}
{"smiles": "Brc1ccc(C2=NCCC(c3ccccc3)O2)cc1", "note": "(centres undefined)", "activity change, negative = inhibition": "3.23% [at 39.9 µM]"}
{"smiles": "CC1=C2[C@@H](O)[C@H]([C@@H](C)C(=O)NCCC(C)C)CC[C@@]2(C)C=CC1=O", "activity change, negative = inhibition": "-3.8% (inactive)"}
{"smiles": "COc1ccc(-c2nc3c(c4c2C[C@H](c2ccccc2)OC4)CN(C(=O)c2ccco2)CC3)c(C)c1", "activity change, negative = inhibition": "-7.1% [at 7.66 µM]"}
{"smiles": "Cn1c(=O)n(C)c2cc(C(=O)Nc3ccc4c(c3)OCO4)ccc21", "activity change, negative = inhibition": "0.19% (inactive)"}
{"smiles": "Cc1ccc(-c2nc3ccccc3[nH]2)cc1N", "Potency": "6.31 µM (active)"}
{"smiles": "O=C(Nc1nnc(C2CC2)s1)c1ccccn1", "Potency": "10 µM (active)"}
{"smiles": "CCCCC[C@H](O)/C=C/[C@@H]1[C@@H](CC(=O)CCC(=O)O)[C@@H](O)C[C@H]1O", "activity change, negative = inhibition": "0.788% (inactive)"}
{"smiles": "COC(=O)C/C=C/[C@@H](C)[C@H](NC(=O)OCC(Cl)(Cl)Cl)c1ccccc1", "activity change, negative = inhibition": "-1.07% (inactive)"}
{"smiles": "COc1cccc(/C=N/NC(=O)c2[nH]nc3c2CCc2ccccc2-3)c1O", "activity change, negative = inhibition": "-1.04% (inactive)"}
{"smiles": "COc1cccc([C@@H]2Oc3ccc(Br)cc3C(=O)[C@H]2OC(=O)NCc2ccc3c(c2)OCO3)c1", "activity change, negative = inhibition": "0.893% (inactive)"}
{"smiles": "C[C@H]1Cc2c(COc3ccccc3)nc3c(c2CO1)CN(C(=O)NCc1ccco1)CC3", "activity change, negative = inhibition": "-0.257% [at 7.66 µM] (inactive)"}
{"smiles": "COc1ccc(-c2nc3c(c4c2C[C@H](c2ccccc2)OC4)CN(C(=O)c2cccnc2)CC3)c(C)c1", "activity change, negative = inhibition": "-3.92% [at 7.66 µM]"}
{"smiles": "COC(=O)N1C(/C=C/C=C/c2ccc(OC)cc2)=Cc2ccccc2C1CC(C)=O", "note": "(centres undefined)", "activity change, negative = inhibition": "-3.85% [at 7.66 µM] (inactive)"}
{"smiles": "NC1CCN(O)C1=O", "note": "(centres undefined)", "activity change, negative = inhibition": "0.152% (inactive)"}
{"smiles": "COc1ccc(C(=O)Nc2ccc3c(c2)OCO3)cc1OC", "Potency": "12.6 µM (active)"}
{"smiles": "COc1cccc(/C=N/Nc2cc(C)nc(-c3ccccc3O)n2)c1O", "activity change, negative = inhibition": "-0.876% (inactive)"}
{"smiles": "COc1ccc(-c2c(C)cc3oc(=O)cc(-c4ccccc4)c3c2C)cc1C=O", "activity change, negative = inhibition": "4.99% [at 39.9 µM]"}
{"smiles": "COc1ccc(-c2cn3ccsc3n2)cc1", "activity change, negative = inhibition": "-24.5% (inactive)"}
{"smiles": "COC(=O)c1ccc(NCC(=O)N2CCCCCC2)cc1", "activity change, negative = inhibition": "0.973% (inactive)"}
{"smiles": "Cc1ccc(NC(=O)O[C@@H]2C(=O)c3cc(Br)ccc3O[C@H]2c2ccc3c(c2)OCO3)cc1Br", "activity change, negative = inhibition": "0.235% (inactive)"}
{"smiles": "N/C(=N\\OC(=O)Cc1ccc([N+](=O)[O-])cc1)c1ccccn1", "activity change, negative = inhibition": "-13.1% (inactive)"}
{"smiles": "COc1ccc(-c2nc(-c3ccccc3)oc2Nc2ccc3ccccc3c2)cc1", "activity change, negative = inhibition": "0.504% (inactive)"}
{"smiles": "CCOc1cc(NC(=O)c2ccccn2)c(OCC)cc1NC(=O)c1ccc(OC)cc1", "activity change, negative = inhibition": "-0.562% (inactive)"}
{"smiles": "C=C/C1=C/Cc2ccccc2[C@H](C[N+](=O)[O-])C(C(=O)OC)(C(=O)OC)C1", "activity change, negative = inhibition": "-0.469% (inactive)"}
{"smiles": "Cc1occc1C(=O)Nc1cccc(Cn2cccn2)c1", "activity change, negative = inhibition": "-12.9% (inactive)"}
{"smiles": "C[C@H]1Cc2c(COc3ccccc3)nc3c(c2CO1)CN(C(=O)Nc1cccc(C#N)c1)CC3", "activity change, negative = inhibition": "-0.91% [at 7.66 µM] (inactive)"}
{"smiles": "Cc1nonc1C(=O)N/N=C/c1ccc(O)cc1", "Potency": "5.01 µM (active)"}
{"smiles": "c1ccc(-c2noc(-c3cccs3)n2)nc1", "Potency": "12.6 µM (active)"}
{"smiles": "C=CC(C1=CC(=O)C=CC1=O)c1ccc(O)cc1", "note": "(centres undefined)", "activity change, negative = inhibition": "0.217% (inactive)"}
{"smiles": "COc1ccc2nc(Nc3nc(-c4cc5ccccc5oc4=O)cs3)sc2c1", "activity change, negative = inhibition": "-3.49% (inactive)"}
{"smiles": "Cc1cccc(N=C2NN=C(c3c[nH]c4ccccc34)CS2)c1", "activity change, negative = inhibition": "0.767% (inactive)"}
{"smiles": "COc1cccc(-c2cc(=O)c3cc(NC(=O)c4ccc(C)cc4)ccc3[nH]2)c1", "activity change, negative = inhibition": "-2.75% [at 39.9 µM]"}
{"smiles": "Cc1csc(-c2coc3cc(O[C@@H]4O[C@H](CO)[C@@H](O)[C@@H](O)[C@H]4O)ccc3c2=O)n1", "Potency": "3.55 µM (active)"}
{"smiles": "COc1ccccc1CNC(=O)c1ccc(SC)cc1OC", "activity change, negative = inhibition": "-0.807% (inactive)"}
{"smiles": "C/C=C(\\C)C(=O)OC1C(OC(=O)C2(C)OC2C)c2cc3ccc(=O)oc3cc2OC1(C)C", "note": "(centres undefined)", "activity change, negative = inhibition": "0.763% (inactive)"}
{"smiles": "O=c1c(O)c(Br)ccc2c(Br)c(O)c(O)c(O)c12", "activity change, negative = inhibition": "-3.69% (inactive)"}
{"smiles": "COc1ccc(-c2csc(Nc3ccccn3)n2)cc1", "activity change, negative = inhibition": "-10.1% (inactive)"}
{"smiles": "COC(=O)CCCC1=CC2=CC(=O)C(C)(OC(=O)c3cccs3)C(=O)C2=CN1c1cccc(C#N)c1", "note": "(centres undefined)", "activity change, negative = inhibition": "0.0108% [at 7.66 µM]"}
